PubChem BioAssay AID686970 (National Center for Advancing Translational Sciences (NCATS), 2013)
About 6,000 (1.7%) of roughly 360,000 compounds were called active. About 8% were inconclusive and are not listed. Shown is part of a subset that was picked to be rich in actives. Values without a mark were called inactive. Calls follow the shape of the dose curve; as a rule, active = well fitted cell-killing curve with a large enough effect; inconclusive = small, poorly fitted or top-dose-only effect, or effect the other way; inactive = flat fitted curve, though single readings scatter.

Assay: qHTS for induction of synthetic lethality in tumor cells producing 2HG: qHTS for the HT-1080-NT fibrosarcoma cell line;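 also: NT is the 2HG producing partner of a matched IDH1 knockdown line; nearly all actives have a fitted effect of over 55% in size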;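 as to activity, negative = less viability: 0% = DMSO-treated cells and -100% = media-only wells without cells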
Conditions: HT-1080-NT fibrosarcoma viability, CellTiter-Glo ATP luminescence, 48 h; series mostly up to 46.1 µM; activity, negative = less viability: at the top concentration
Method in brief: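 HT-1080-NT fibrosarcoma cells (2HG-overproducing), 750 cells/well in RPMI with 5% FBS, dosed after 2 h and incubated 48 h at 37C. CellTiter-Glo luminescence normalized to DMSO and no-cell wells; concentration-response curves fitted and classed.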
Potency is read from the fitted curve at half-maximal effect.

Going from O=S1(=O)CC(N2CCC(Cc3ccccc3)CC2)CN1Cc1ccccc1 (configuration not stated) to c1ccc(C(c2ccccc2)N2CCN(Cc3nnnn3C3CCCCC3)CC2)cc1, the “activity, negative = less viability” value falls from 2.96% to -0.131%.

Compared with CN(C)c1nc(=Nc2cccc(Cl)c2)ss1, COc1ccc(-c2csc(Nc3cccc(C)n3)n2)cc1OC is higher in “activity, negative = less viability” value: 0.234% for the first, 1.13% for the second.

Compared with Cc1cccc(C)c1-n1nnnc1C1(C)CCC(=O)N1CCOc1ccccc1 (configuration not stated), CCCCn1nnnc1C(c1ccccc1)N1CCN(c2ccccc2OC)CC1 (configuration not stated) is lower in “activity, negative = less viability” value: 2.56% for the first, -0.82% for the second.

First: CCCCc1ccc(S(=O)(=O)NC(=O)C2(C)CCN2C(=O)c2c(C)noc2C)cc1 (configuration not stated)
Second: COC(=O)[C@]12CCCCC=C1N(Cc1ccccc1)C(=O)[C@H](CC(=O)NCc1ccc(C)o1)C2
The “activity, negative = less viability” value of the first is lower: 0.469% for the first, 17.2% for the second.

Compared with C(=C\c1ccccc1)/CSc1nnc(-c2cccnc2)n1Cc1ccco1, COc1ccccc1CN1CCN(C(c2ccccc2)c2ccccc2)CC1 is lower in “activity, negative = less viability” value: 2.54% for the first, -20.9% for the second.

First: COC(=O)c1ccc2nc(C3CCCCC3)c(Cc3cccc(F)c3)n2c1
Second: CCc1nc2ccc(C(=O)NC3CCN(Cc4ccccc4)CC3)cn2c1N(CC)CCOC
The “activity, negative = less viability” value of the first is lower: -0.226% for the first, 3% for the second.

Compared with O=C(Nc1cccc(Cc2ccccc2)c1)Nc1ccc2nc([C@@H]3O[C@H](CO)[C@@H](O)[C@H](O)[C@H]3O)[nH]c2c1, CN(c1ccccc1)S(=O)(=O)c1cc(C(=O)Nc2nc3ccccc3[nH]2)ccc1Cl is lower in “activity, negative = less viability” value: 12.1% for the first, -2.94% for the second.

First: Cc1ccc(O)c(CNc2nc3ccccc3[nH]2)c1
Second: Cc1cccc(NC(=O)C(C)SCc2ccccc2)c1 (configuration not stated)
The “activity, negative = less viability” value of the first is higher: -12.6% for the first, -15.9% for the second.

First: CC(C)c1cc(CN2CCOCC2)cc(C(C)C)c1O
Second: O=C(CN1CCN(Cc2ccccc2)CC1)Nc1ccc(F)c(F)c1
The “activity, negative = less viability” value of the first is higher: 2.87% for the first, -3.12% for the second.

First: Cc1ccc(-c2ccc(CN3C(C(C)C)C(=O)N(Cc4cn(CCC5OCCCO5)nn4)CCS3(=O)=O)cc2)cc1 (configuration not stated)
Second: CN(C)C(=O)c1cccc(-c2cnc3c(NC=O)cc(-c4ccc(C(=O)N5CCOCC5)cc4)cn23)c1
The “activity, negative = less viability” value of the first is higher: -0.2% for the first, -6.25% for the second.

First: CCOC(=O)/C(=N\Nc1ccccc1Cl)N(C)C1CCS(=O)(=O)C1 (configuration not stated)
Second: CCOC(=O)N1CCN(CCC(=O)Nc2ccccc2)CC1
The “activity, negative = less viability” value of the first is lower: 7.09% for the first, 16.3% for the second.

Going from CCOC(=O)N1CCN(C(=O)C2CCN(S(=O)(=O)c3cc(Cl)ccc3OCC)CC2)CC1 to Cc1ccc(C(=O)OCC(=O)NC2CCCCCCC2)cc1C, the “activity, negative = less viability” value rises from 0% to 17.5%.

First: CCc1ccccc1NC(=O)[C@@H]1CCC(=O)N1C1OC(=O)c2c1ccc(OC)c2OC (some centres not stated)
Second: COc1ccc(OC)c(NC(=O)C2CCCN2S(=O)(=O)c2ccc3c(c2)CC(C)N3C(C)=O)c1 (configuration not stated)
The “activity, negative = less viability” value of the first is lower: 0% for the first, 1.98% for the second.

First: O=C(NCc1cccc(C(F)(F)F)c1)c1ccc2sc(COCCO)nc2c1
Second: CC(=O)Nc1cccc(Nc2ccc(C#N)cc2)c1
The “activity, negative = less viability” value of the first is lower: 0.384% for the first, 3.54% for the second.

Going from CC(C)C1Cc2[nH][nH]c(=O)c2C(c2ccc(Cl)cc2)O1 (configuration not stated) to CC1Cc2[nH][nH]c(=O)c2C(C2CC2)O1 (configuration not stated), the “activity, negative = less viability” value falls from 13.4% to 2.88%.

Compared with C#CCOCCOCCOCCNc1nc(N2CCN(C(=O)[C@H](C(C)C)n3cc(CCO)nn3)CC2)nc(N2CCN(C(=O)[C@H]([C@@H](C)CC)n3cc(CCCN=C(N)N)nn3)CC2)n1, C#CCOCCOCCOCCNc1nc(N2CCN(C(=O)Cn3cc(CCO)nn3)CC2)nc(N2CCN(C(=O)Cn3cc(CCCN=C(N)N)nn3)CC2)n1 is lower in “activity, negative = less viability” value: 13.2% for the first, 4.19% for the second.

First: Cc1ccc(NC(=O)COC(=O)CN2CCSC2=O)cc1F
Second: NC(=O)CSc1nnc(NC(=O)c2ccc(Br)o2)s1
The “activity, negative = less viability” value of the first is lower: 2.14% for the first, 8.26% for the second.

In the case of Clc1cccc(N=C2NN=C(c3ccc4c(c3)OCCO4)CS2)c1, the Potency is reported as 10 µM (active).
For N=c1c2c(-c3ccccc3)c(-c3ccccc3)oc2ncn1Cc1ccco1, the Potency was 23.1 µM (active).
In the case of CC1(C)CC(N2CCN(C(c3ccccc3)c3ccccc3)CC2)=CC(=[N+]2CCCCC2)C1, the Potency is reported as 2.06 µM (active).
In the case of COC(=O)Nc1nc2ccc(Sc3ccccc3)cc2[nH]1, the Potency is reported as 1.16 µM (active).
In the case of Oc1c(C(c2ccccn2)N2CCOCC2)ccc2cccnc12 (configuration not stated), the Potency is reported as 0.355 µM (active).
For CCOC(=O)/C(=N\Nc1cc(Cl)ccc1Cl)N1CCN(C)CC1, the Potency was 16.4 µM (active).
For COc1ccc2c(c1OC)C(=O)OC2Nc1nc(-c2ccccc2)cs1 (configuration not stated), the Potency was 18.4 µM (active).
With C=C1C(=O)[C@]23C[C@H]1CCC2[C@@]1(C)C(C[C@@H]3O)[C@](C)(C(=O)O)CC[C@@H]1O (some centres not stated) the Potency was 18.4 µM (active).
With Cc1cc(NC(=O)CCN2CCN(Cc3ccccc3)CC2)ccc1Br the Potency was 20.6 µM (active).
In the case of O=[N+]([O-])c1ccc(Oc2ccc(F)cc2Br)c2ccncc12, the Potency is reported as 16.4 µM (active).
For C#CCOCCOCCOCCNc1nc(N2CCN(C(=O)CCCCCCCCCCNC(=O)[C@H]([C@@H](C)CC)n3cc(CCCCN=C(N)N)nn3)CC2)nc(N2CCN(C(=O)CCCCCCCCCCNC(=O)[C@H](CO)n3cc(CCCSC)nn3)CC2)n1, the Potency was 23.1 µM (active).
For CSc1nnc(NC(=O)c2nc(S(=O)(=O)Cc3ccc(C)cc3)ncc2Cl)s1, the Potency was 7.31 µM (active).
With Cc1cccc(NC(=O)c2nc(S(=O)(=O)Cc3ccccc3)ncc2Cl)c1 the Potency was 6.51 µM (active).
